Compound activity deposited in PubChem BioAssay by Broad Institute.
Only a sample is shown.
aSyn UTR act = Activators working through SNCA 5'UTR binding (MLPCN); alpha-synuclein 5'UTR reporter, activators screen; activity score, % (tested at 7.5 µM), hits read low; AID 1814; 7.1% of 300,000 active; in the data active = activity score below about -60%
* marks the source's active call; other numbers are inactive results.

CN(C)C(=O)CSc1nnc(C23CC4CC(CC(C4)C2)C3)o1 was read as aSyn UTR act -160*.
CNC[C@@H](CC1CCCCC1)NC[C@H](CC(C)C)NCCc1cccc(C(F)(F)F)c1 was read as aSyn UTR act 122.
COc1ccc(-c2cn3c(C)c(C(=O)NC(C)(C)C)sc3n2)cc1 was read as aSyn UTR act -229*.
Screening COc1nc(NCCN2CCOCC2)nc(Nc2ccccc2)n1 returned aSyn UTR act -101*.
Screening COc1ccc(C2=CC(c3ccc(F)cc3)n3nnnc3N2)cc1 (stereo not given) returned aSyn UTR act -130*.
Screening COc1ccc(CN2CCn3ncc(C(=O)Nc4ccccc4)c3C2=O)cc1 returned aSyn UTR act -86*.
`COc1cc(/C=C(\C#N)c2nc3ccccc3[nH]2)ccc1OC(=O)c1ccco1` gave aSyn UTR act -174*.
COc1cccc2oc3cc(C#Cc4ccccn4)ccc3c(=O)c12 was read as aSyn UTR act -194*.
`O=C(Nc1ccccc1F)c1ccc2nc(N3C(=O)CCC3=O)sc2c1` gave aSyn UTR act -117*.
O=C(NC1CCOC1)c1cc(COc2cccc(C(F)(F)F)c2)on1 (stereo not given) was read as aSyn UTR act -67*.
Screening C=CCN(C(=O)c1oc2c(Cl)cc(C)cc2c1C)C1CCS(=O)(=O)C1 (stereo not given) returned aSyn UTR act -71*.
For CN1/C(=C\C=C2/C(=O)Oc3ccccc3C2=O)C(C)(C)c2ccccc21 the results were aSyn UTR act -123*.
For CC1=NN(c2nc(-c3ccc(C)cc3)cs2)C(=O)C1N=Nc1ccc(C(N)=O)cc1 (stereo not given) the results were aSyn UTR act 86.
`CCCNC(=O)c1noc2c1CCc1ccccc1-2` gave aSyn UTR act -119*.
`CCOc1cccc(/C=N/NC(=S)Nc2cc(S(=O)(=O)N3CCOCC3)ccc2N2CCOCC2)c1O` gave aSyn UTR act 81.
CC(C)CNC(=O)COC(=O)c1c2c(nc3ccccc13)/C(=C/c1cccs1)CC2 was read as aSyn UTR act -110*.
For COc1ccc(C(=O)Nc2cnc3ccccn3c2=O)cc1 the results were aSyn UTR act -169*.
`O=c1c(C=NCCCO)c(-c2ccccc2)[nH]n1-c1nc2ccccc2s1` gave aSyn UTR act 60.
O=C(CSc1ccccc1)Nc1ccc2c(c1)OCO2 was read as aSyn UTR act -125*.
`Clc1ccc(Nc2nc3cccnc3s2)cc1` gave aSyn UTR act -144*.
Screening Cc1ccc(O)c(/C=N/NC(=O)c2[nH]ncc2Br)c1 returned aSyn UTR act -113*.
CCn1c(C(=O)OC)cc2c1ccn2-c1ccc(F)cc1 was read as aSyn UTR act -157*.
Screening Cc1cc(CN(C)C(=O)c2ccc3nc(Cc4ccccc4F)oc3c2)on1 returned aSyn UTR act -62*.
For C/C(CC(=O)Nc1ccccn1)=N\NC(=O)c1ccccc1O the results were aSyn UTR act 71.
`O=C(Nc1ccc(Cl)cc1)Nc1ccc(Br)cn1` gave aSyn UTR act -103*.
`COc1ccccc1C(=O)Nc1ccc2c(C)cc(=O)oc2c1` gave aSyn UTR act -154*.
Screening CCC(N=c1cc(-c2ccc(OC)cc2)oc2ccc(C)cc12)C(=O)O (stereo not given) returned aSyn UTR act -120*.
O=C(CSc1n[nH]c(-c2ccccn2)n1)Nc1ccc(Cl)cc1 was read as aSyn UTR act 74.
O=C1C(C=Nc2ccc(F)cc2)=C(O)c2ccccc21 was read as aSyn UTR act -214*.
Screening CN1CCN(c2ccc(-c3ccc4ccccc4n3)cc2)CC1 returned aSyn UTR act 112.
`O=C(NCCc1cccs1)C1CC(c2ccc([N+](=O)[O-])cc2)=NO1` (stereo not given) gave aSyn UTR act -157*.
O=C(Nc1ncc([N+](=O)[O-])s1)c1ccc2c(c1)OCO2 was read as aSyn UTR act 103.
For CNC(=O)c1sc(-c2ccc(Cl)cc2)nc1C the results were aSyn UTR act -187*.
For Cc1ccc(-n2cc3c(=O)n(C)c(=O)n(C)c3c2)cc1C the results were aSyn UTR act -107*.
Cc1cc(C(=O)CSc2ncccn2)c(C)n1-c1cccc(F)c1 was read as aSyn UTR act -84*.
Screening CN(CC(=O)Nc1ccc(Cl)c(S(=O)(=O)N(C)C)c1)Cc1ccccc1 returned aSyn UTR act -109*.
COc1ccc(-c2csc(NC(=O)CSc3n[nH]c(C)n3)n2)cc1 was read as aSyn UTR act -104*.
C/C(=N\Nc1cccc([N+](=O)[O-])c1)c1cc(F)ccc1O was read as aSyn UTR act -131*.
Screening O=C(c1cc(-c2cccc(Cl)c2)on1)N1CCCC1 returned aSyn UTR act -182*.
COCCN=c1scc(-c2cccs2)n1/N=C(\C)c1ccco1 was read as aSyn UTR act -153*.
Screening COc1ccc(-c2nc(SC)n(C(=O)c3ccco3)n2)cc1 returned aSyn UTR act -130*.
Screening C/C(=N/NC(=O)c1cc(C2CC2)[nH]n1)c1cccs1 returned aSyn UTR act 84.
Screening Cc1ccc(O)c(/C=N/NC(=O)Cc2ccc(Cl)cc2)c1 returned aSyn UTR act 61.
Screening CCOC(=O)C(C)On1c(-c2ccccc2)nc2ccc([N+](=O)[O-])cc21 (stereo not given) returned aSyn UTR act -192*.
`Cc1ccc(/C(O)=C2\C(=O)C(=O)N(Cc3cccnc3)C2c2ccccc2[N+](=O)[O-])cc1` (stereo not given) gave aSyn UTR act -99*.
O=S(=O)(c1ccc(N2CCCC2)cc1)C(F)(F)F was read as aSyn UTR act -149*.
`COc1ccc(C(=O)Nc2nc3ccccc3s2)cc1` gave aSyn UTR act 67.
CC(C)n1c(/C=C/[C@@H](O)C[C@@H](O)CC(=O)O)c(-c2ccc(F)cc2)c2ccccc21 was read as aSyn UTR act 64.
Screening CN(/N=C/C=C/c1ccccc1)c1cc(=O)n(C)c(=O)[nH]1 returned aSyn UTR act -65*.
Screening O=C(Nc1ccc2c(c1)OCO2)N1CCC(CO)(CC2CCCCO2)CC1 (stereo not given) returned aSyn UTR act -91*.
Screening COCCNC(=O)c1cc(-c2ccc(Cl)c(Cl)c2)on1 returned aSyn UTR act -78*.
Screening CCCc1ccc2oc(C(=O)N(C)Cc3ccn[nH]3)c(C)c2c1 returned aSyn UTR act -85*.
For Cc1occc1C(=O)Nc1ccc(OCc2ccccc2)cc1 the results were aSyn UTR act -147*.
For CNS(=O)(=O)c1cc2c3c(cccc3c1)C(=O)NC2=O the results were aSyn UTR act 71.
`Clc1c(CSc2nc3ccccc3o2)nc2ccccn12` gave aSyn UTR act -117*.
Screening Cn1c(C(=O)NCC2CCCO2)cc2oc3ccccc3c21 (stereo not given) returned aSyn UTR act -188*.
For O=C(Nc1nnc(-c2ccccc2F)s1)C1CCCO1 (stereo not given) the results were aSyn UTR act -181*.
O=C(NCCc1ccc(F)cc1)NC12CC3CC(CC(C3)C1)C2 was read as aSyn UTR act -117*.
Screening c1ccc(COc2ccc(-c3csnn3)cc2)cc1 returned aSyn UTR act -185*.
Screening CCCN1C(=O)/C(=C2\SC(N3CCCCC3)=NC2=O)c2ccccc21 returned aSyn UTR act -159*.
Cc1noc(NC(=O)c2ccc(Cl)cc2)c1Cl was read as aSyn UTR act -70*.
